Data reported in PubChem BioAssay (Tox21).
“And” between values parts separate entries of the source, which are not always exact repeats. Equal entries are not always repeated. Records with an inconclusive call do not appear. Entries that show only a call come without a potency. The source made the active and inactive calls. Unless noted, calls come from the whole dose curve; as a rule, active = well fitted curve in the direction sought with a large enough effect in the repeat runs; inconclusive = weak or mixed curves; inactive = no such curve, though single readings can be large; an effect the other way counts as inactive or inconclusive.

tested on: not listed separately; test: qHTS assay to identify small molecule antagonists of the androgen receptor (AR) signaling pathway - cell viability counter screen (AID 743033; note: nearly all actives have a fitted effect of over 45% in size; note: potency is the fitted concentration of half-maximal effect); settings: AR-bla HEK293 viability, CellTiter-Glo luminescence, 16 h; series mostly up to 58.5 µM

Row | Compound | Potency | activity change, negative = cytotoxicity
1 | O=C(/C=C/c1ccc(O)c(O)c1)O[C@@H](C(=O)O)[C@@H](OC(=O)/C=C/c1ccc(O)c(O)c1)C(=O)O | inactive | 
2 | CC(CO)Oc1ccccc1 (centres undefined) | inactive | 
3 | NC(=S)NC(N)=S | inactive | 
4 | O=C1C(c2[nH]c3ccc(S(=O)(=O)O)cc3c2O)=Nc2ccc(S(=O)(=O)O)cc21 | inactive | 
5 | Cc1c(C)c2c(c(C)c1O)CC[C@@](C)(CCC[C@H](C)CCC[C@H](C)CCCC(C)C)O2 | inactive | 
6 | O=C(O)c1cccc(C(F)(F)F)c1 | inactive | 
7 | Cc1ccc(C)cc1 | inactive | 
8 | CCCC1CCC(=O)CC1 | inactive | 
9 | C=C(C)c1cccc(C(=C)C)c1 | inactive | 
10 | O=C(O)CCN(C1(C(=O)NO)CCCC1)S(=O)(=O)c1ccc(Oc2ccc(F)cc2)cc1 | inactive | 
11 | CCCC(=O)OC(C)(C)Cc1ccccc1 | inactive | 
12 | CC(C)CCOC(=O)/C=C/c1ccccc1 | inactive | 
13 | CCCCCc1ccc(Cl)cc1 | inactive | 
14 | OCC(F)(F)F | inactive | 
15 | CCCCC(CC)CN1CN(CC(CC)CCCC)CC(C)(N)C1 (centres undefined) | inactive | 
16 | COc1cc(/C=C/c2ccccc2)oc(=O)c1 | inactive | 
17 | CC(=O)c1ccc(C(C)=O)cc1 | inactive | 

Row | Compound | Potency | activity change, negative = cytotoxicity
18 | CCOC(=O)Cn1cccc1-c1nc(-c2ccc(OC)cc2)c(-c2ccc(OC)cc2)s1 | inactive | 
19 | O=C(Oc1ccccc1)Oc1ccccc1 | inactive | 
20 | O=C(/C=C/c1ccccc1)OC/C=C/c1ccccc1 | inactive | 
21 | O=C(O)O |  | -8.19% [at 7.04 µM] (inactive)
22 | O=[N+]([O-])c1ccc(F)c(Cl)c1 | inactive | 
23 | FC(F)(F)c1cccc(Cl)c1 | inactive | 
24 | Cc1ccc(C(C)C)cc2c(C)ccc1-2 | inactive | 
25 | O=C1OC2(c3ccc(O)cc3Oc3cc(O)ccc32)c2ccc(N=C=S)cc21 | inactive | 
26 | CCCCCCCCCCOC(=O)c1ccccc1C(=O)OCCCCCCCC | inactive | 
27 | CCOC(=O)c1ccc(C2CCC(NC[C@H](O)COc3ccc(O)c(NS(C)(=O)=O)c3)CC2)cc1 (some centres undefined) | 45.2 µM (active) | 
28 | c1ccsc1 | inactive | 
29 | c1cnccn1 | inactive | 
30 | OC[C@H]1O[C@H](O[C@H]2O[C@H](CO)[C@@H](O)[C@H](O)[C@H]2O)[C@H](O)[C@@H](O)[C@@H]1O | inactive | 
31 | C#CC1(O)CC[C@H]2[C@@H]3CCC4=CCCC[C@@H]4[C@H]3CC[C@@]21C (some centres undefined) | inactive | 
32 | CCCCCCCCCCCCCC[N+](C)(C)Cc1ccccc1 | 23.9 µM (active) and 7.03 µM (active) | 
33 | CC1(C)CC(O)CC(C)(C)N1 | inactive | 
34 | CCc1cccc(CC)c1NC(=O)CN(CC(=O)O)CC(=O)O | inactive | 

biological target: Androgen receptor (Homo sapiens) (UniProt P10275); test: qHTS assay to identify small molecule antagonists of the androgen receptor (AR) signaling pathway (AID 743035; active = well fitted inhibition curve with a large enough effect in the signal ratio in the repeat runs, not every such curve was filed as active; the % refers to the signal ratio); settings: HEK293 AR-UAS-bla, R1881-stimulated, beta-lactamase FRET, 16 h; series mostly up to 58.5 µM
Sequence (P10275 whole entry, looked up): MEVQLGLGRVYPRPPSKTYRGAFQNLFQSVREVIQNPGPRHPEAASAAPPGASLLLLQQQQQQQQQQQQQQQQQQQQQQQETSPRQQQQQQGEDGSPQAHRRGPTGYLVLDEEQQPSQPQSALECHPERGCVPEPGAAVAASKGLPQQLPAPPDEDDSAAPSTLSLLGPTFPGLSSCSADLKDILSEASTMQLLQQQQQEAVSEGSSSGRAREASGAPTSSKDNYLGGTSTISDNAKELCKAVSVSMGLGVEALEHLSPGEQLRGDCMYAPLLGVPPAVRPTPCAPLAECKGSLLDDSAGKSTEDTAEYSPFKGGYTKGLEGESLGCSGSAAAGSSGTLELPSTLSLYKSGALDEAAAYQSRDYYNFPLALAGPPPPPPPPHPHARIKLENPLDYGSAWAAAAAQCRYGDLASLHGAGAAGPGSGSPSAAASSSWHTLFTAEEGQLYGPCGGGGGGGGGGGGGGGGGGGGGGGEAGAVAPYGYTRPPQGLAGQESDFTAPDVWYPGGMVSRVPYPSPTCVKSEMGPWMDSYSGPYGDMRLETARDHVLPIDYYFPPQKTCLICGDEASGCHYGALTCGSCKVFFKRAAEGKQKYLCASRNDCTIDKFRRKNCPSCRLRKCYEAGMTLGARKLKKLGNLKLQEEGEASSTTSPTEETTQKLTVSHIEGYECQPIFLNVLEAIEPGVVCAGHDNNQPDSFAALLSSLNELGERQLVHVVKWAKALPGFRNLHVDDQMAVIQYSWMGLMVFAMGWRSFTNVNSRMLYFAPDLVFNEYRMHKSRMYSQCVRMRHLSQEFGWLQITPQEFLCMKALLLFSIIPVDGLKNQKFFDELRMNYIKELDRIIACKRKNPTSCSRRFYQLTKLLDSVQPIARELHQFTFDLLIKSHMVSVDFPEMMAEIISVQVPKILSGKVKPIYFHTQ
Method in brief: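 Quantitative HTS of the Tox21 10K library used HEK293 AR-UAS-bla cells stimulated with R1881 alongside compound for 16 h at 37C, followed by beta-lactamase FRET detection (LiveBLAzer B/G, 2 h, RT).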

Row | Compound | Potency
35 | CC(CO)Oc1ccccc1 (centres undefined) | inactive
36 | NC(=S)NC(N)=S | inactive
37 | Cc1ccc(C)cc1 | inactive
38 | CCCCC(CC)CN1CN(CC(CC)CCCC)CC(C)(N)C1 (centres undefined) | inactive
39 | CC(=O)c1ccc(C(C)=O)cc1 | inactive
40 | CCOC(=O)Cn1cccc1-c1nc(-c2ccc(OC)cc2)c(-c2ccc(OC)cc2)s1 | inactive
41 | O=C(/C=C/c1ccccc1)OC/C=C/c1ccccc1 | inactive
42 | FC(F)(F)c1cccc(Cl)c1 | inactive
43 | c1ccsc1 | inactive
44 | OC[C@H]1O[C@H](O[C@H]2O[C@H](CO)[C@@H](O)[C@H](O)[C@H]2O)[C@H](O)[C@@H](O)[C@@H]1O | inactive

biological target: Androgen receptor (Homo sapiens) (UniProt P10275); test: qHTS assay to identify small molecule agonists of the androgen receptor (AR) signaling pathway (AID 743036; active = well fitted activation curve with a large enough effect in the signal ratio in the repeat runs, with a control signal flat, not every such curve was filed as active; the % refers to the signal ratio; note: potency is the fitted concentration of half-maximal effect); settings: HEK293 AR-UAS-bla GripTite, beta-lactamase FRET ratio, 16 h; series mostly up to 62.4 µM
Method in brief: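 Quantitative HTS of the Tox21 10K library in HEK293 cells bearing a stably integrated UAS-controlled beta-lactamase reporter. Compound exposure lasted 16 h at 37C. Reporter activity was detected by FRET substrate fluorescence after 2 h at room temperature.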

Row | Compound | Potency
45 | CC(CO)Oc1ccccc1 (centres undefined) | inactive
46 | NC(=S)NC(N)=S | inactive
47 | Cc1ccc(C)cc1 | inactive
48 | CCCCC(CC)CN1CN(CC(CC)CCCC)CC(C)(N)C1 (centres undefined) | inactive
49 | CC(=O)c1ccc(C(C)=O)cc1 | inactive
50 | O=C(/C=C/c1ccccc1)OC/C=C/c1ccccc1 | inactive
51 | CCCCCCCCCCOC(=O)c1ccccc1C(=O)OCCCCCCCC | inactive
52 | c1ccsc1 | 5.9 µM (active)

biological target: Androgen receptor (Homo sapiens) (UniProt P10275); test: qHTS assay to identify small molecule agonists of the androgen receptor (AR) signaling pathway using the MDA cell line (AID 743040; note: nearly all actives have a fitted effect of over 20% in size); settings: MDA-kb2 AR-luc cells, MMTV luciferase, 16 h, hits give high values; series mostly up to 70.3 µM
Method in brief: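 Stable MMTV-luciferase reporter in MDA-kb2 cells; note the promoter carries GR as well as AR response elements. 16 h compound treatment, 37C, 0% CO2; ONE-Glo luminescence endpoint.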

Row | Compound | outcome
53 | CC(CO)Oc1ccccc1 (centres undefined) | inactive
54 | NC(=S)NC(N)=S | inactive
55 | Cc1ccc(C)cc1 | inactive
56 | CCCCC(CC)CN1CN(CC(CC)CCCC)CC(C)(N)C1 (centres undefined) | inactive
57 | CC(=O)c1ccc(C(C)=O)cc1 | inactive
58 | CCOC(=O)Cn1cccc1-c1nc(-c2ccc(OC)cc2)c(-c2ccc(OC)cc2)s1 | inactive
59 | O=C(/C=C/c1ccccc1)OC/C=C/c1ccccc1 | inactive
60 | FC(F)(F)c1cccc(Cl)c1 | inactive
61 | CCCCCCCCCCOC(=O)c1ccccc1C(=O)OCCCCCCCC | inactive
62 | OC[C@H]1O[C@H](O[C@H]2O[C@H](CO)[C@@H](O)[C@H](O)[C@H]2O)[C@H](O)[C@@H](O)[C@@H]1O | inactive

tested on: not listed separately; test: qHTS assay to identify small molecule antagonists of the androgen receptor (AR) signaling pathway using the MDA cell line - cell viability counter screen (AID 743041; note: nearly all actives have a fitted effect of over 45% in size; note: potency is the fitted concentration of half-maximal effect); settings: MDA-kb2 viability, CellTiter-Fluor, 16 h, cells co-treated with R1881 androgen agonist; series mostly up to 70.3 µM
Method in brief: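 Using the breast carcinoma line MDA-kb2 AR-luc, test chemicals were co-incubated with R1881 for 16 h; CellTiter-Fluor reagent, added at 15.5 h, provided a fluorescence measure of live cells.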

Row | Compound | Potency | viability change, negative = cytotoxic
63 | CC(CO)Oc1ccccc1 (centres undefined) | inactive | 
64 | NC(=S)NC(N)=S | inactive | 
65 | O=C1C(c2[nH]c3ccc(S(=O)(=O)O)cc3c2O)=Nc2ccc(S(=O)(=O)O)cc21 | inactive | 
66 | Cc1c(C)c2c(c(C)c1O)CC[C@@](C)(CCC[C@H](C)CCC[C@H](C)CCCC(C)C)O2 | inactive | 
67 | O=C(O)c1cccc(C(F)(F)F)c1 | inactive | 
68 | Cc1ccc(C)cc1 | inactive | 
69 | CCCC1CCC(=O)CC1 | inactive | 
70 | C=C(C)c1cccc(C(=C)C)c1 | inactive | 
71 | O=C(O)CCN(C1(C(=O)NO)CCCC1)S(=O)(=O)c1ccc(Oc2ccc(F)cc2)cc1 | inactive | 
72 | CCCC(=O)OC(C)(C)Cc1ccccc1 | inactive | 
73 | CC(C)CCOC(=O)/C=C/c1ccccc1 | inactive | 
74 | CCCCCc1ccc(Cl)cc1 | inactive | 
75 | OCC(F)(F)F | inactive | 
76 | CCCCC(CC)CN1CN(CC(CC)CCCC)CC(C)(N)C1 (centres undefined) | inactive | 
77 | COc1cc(/C=C/c2ccccc2)oc(=O)c1 | inactive | 
78 | CC(=O)c1ccc(C(C)=O)cc1 | inactive | 

Row | Compound | Potency | viability change, negative = cytotoxic
79 | CCOC(=O)Cn1cccc1-c1nc(-c2ccc(OC)cc2)c(-c2ccc(OC)cc2)s1 | inactive | 
80 | O=C(Oc1ccccc1)Oc1ccccc1 | inactive | 
81 | O=C(/C=C/c1ccccc1)OC/C=C/c1ccccc1 | inactive | 
82 | O=C(O)O |  | -5.91% [at 8.47 µM] (inactive)
83 | O=[N+]([O-])c1ccc(F)c(Cl)c1 | inactive | 
84 | FC(F)(F)c1cccc(Cl)c1 | inactive | 
85 | Cc1ccc(C(C)C)cc2c(C)ccc1-2 | inactive | 
86 | CCCCCCCCCCOC(=O)c1ccccc1C(=O)OCCCCCCCC | inactive | 
87 | CCOC(=O)c1ccc(C2CCC(NC[C@H](O)COc3ccc(O)c(NS(C)(=O)=O)c3)CC2)cc1 (some centres undefined) | inactive | 
88 | c1ccsc1 | inactive | 
89 | c1cnccn1 | inactive | 
90 | OC[C@H]1O[C@H](O[C@H]2O[C@H](CO)[C@@H](O)[C@H](O)[C@H]2O)[C@H](O)[C@@H](O)[C@@H]1O | inactive | 
91 | C#CC1(O)CC[C@H]2[C@@H]3CCC4=CCCC[C@@H]4[C@H]3CC[C@@]21C (some centres undefined) | inactive | 
92 | CCCCCCCCCCCCCC[N+](C)(C)Cc1ccccc1 | 49.3 µM (active) | 
93 | CC1(C)CC(O)CC(C)(C)N1 | inactive | 
94 | CCc1cccc(CC)c1NC(=O)CN(CC(=O)O)CC(=O)O | inactive | 
